The target in test [1] is Mitogen-activated protein kinase 3 (Homo sapiens) (UniProt P27361). Conditions: at 1 µM.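 Note: values are mean percent inhibition of MAPK3.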
For test [2], the target named is SRSF protein kinase 3 (Homo sapiens) (UniProt Q9UPE1). Conditions: at 0.1 µM.
Test [3] shares this target. Conditions: at 1 µM.
For test [4], the target named is Mitogen-activated protein kinase 14 (Homo sapiens) (UniProt Q16539). The note with it: at 0.1 µM.
Test [5] shares this target. Conditions: at 1 µM.
In test [6] the target is Mitogen-activated protein kinase 11 (Homo sapiens) (UniProt Q15759). The note with it: at 0.1 µM.
Chain of Mitogen-activated protein kinase 11 (Homo sapiens) (Q15759 whole entry): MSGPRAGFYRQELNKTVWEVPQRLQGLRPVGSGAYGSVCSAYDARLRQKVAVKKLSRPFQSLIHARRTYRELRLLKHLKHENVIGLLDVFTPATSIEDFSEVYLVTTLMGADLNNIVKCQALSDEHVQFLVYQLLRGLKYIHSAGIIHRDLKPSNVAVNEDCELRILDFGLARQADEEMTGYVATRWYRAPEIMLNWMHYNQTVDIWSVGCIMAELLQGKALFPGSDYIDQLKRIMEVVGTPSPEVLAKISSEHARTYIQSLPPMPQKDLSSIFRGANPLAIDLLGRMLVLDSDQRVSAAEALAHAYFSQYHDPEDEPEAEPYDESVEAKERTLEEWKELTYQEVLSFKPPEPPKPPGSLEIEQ
Test [7] shares this target. The note with it: at 1 µM.
Test [8] deals with T1, Mitogen-activated protein kinase 13 (Homo sapiens) (UniProt O15264).
T1 sequence (whole entry): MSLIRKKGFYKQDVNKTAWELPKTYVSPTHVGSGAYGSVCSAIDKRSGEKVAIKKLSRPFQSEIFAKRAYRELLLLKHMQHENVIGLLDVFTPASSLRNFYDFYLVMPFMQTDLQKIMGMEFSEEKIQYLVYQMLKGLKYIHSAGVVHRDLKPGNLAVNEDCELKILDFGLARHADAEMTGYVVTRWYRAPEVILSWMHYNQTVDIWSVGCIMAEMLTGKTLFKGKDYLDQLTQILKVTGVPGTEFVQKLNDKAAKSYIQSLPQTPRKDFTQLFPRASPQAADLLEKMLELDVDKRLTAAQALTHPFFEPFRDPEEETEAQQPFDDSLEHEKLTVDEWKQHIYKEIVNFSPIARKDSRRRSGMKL
Conditions: at 0.1 µM.

Test [9] addresses T1, Mitogen-activated protein kinase 13 (Homo sapiens). The note with it: at 1 µM.
Test [10] addresses T2, Mitogen-activated protein kinase 12 (Homo sapiens) (UniProt P53778).
T2 sequence (whole entry): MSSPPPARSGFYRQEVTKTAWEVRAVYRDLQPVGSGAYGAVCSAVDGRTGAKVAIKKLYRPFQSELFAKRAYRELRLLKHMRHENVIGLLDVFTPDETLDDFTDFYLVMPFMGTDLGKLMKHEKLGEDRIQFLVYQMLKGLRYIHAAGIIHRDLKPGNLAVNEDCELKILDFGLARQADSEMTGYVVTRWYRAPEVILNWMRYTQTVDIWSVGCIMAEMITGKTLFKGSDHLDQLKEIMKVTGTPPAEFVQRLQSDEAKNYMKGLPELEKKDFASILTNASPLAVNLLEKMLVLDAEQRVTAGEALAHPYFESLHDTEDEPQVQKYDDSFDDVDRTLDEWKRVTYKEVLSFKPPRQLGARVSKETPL
The note with it: at 0.1 µM.

Test [11] concerns the target T2, Mitogen-activated protein kinase 12 (Homo sapiens). The note with it: at 1 µM.
Test [12] deals with SRSF protein kinase 1 (Homo sapiens) (UniProt Q96SB4). Conditions: at 0.1 µM.
Chain of SRSF protein kinase 1 (Homo sapiens) (Q96SB4 whole entry): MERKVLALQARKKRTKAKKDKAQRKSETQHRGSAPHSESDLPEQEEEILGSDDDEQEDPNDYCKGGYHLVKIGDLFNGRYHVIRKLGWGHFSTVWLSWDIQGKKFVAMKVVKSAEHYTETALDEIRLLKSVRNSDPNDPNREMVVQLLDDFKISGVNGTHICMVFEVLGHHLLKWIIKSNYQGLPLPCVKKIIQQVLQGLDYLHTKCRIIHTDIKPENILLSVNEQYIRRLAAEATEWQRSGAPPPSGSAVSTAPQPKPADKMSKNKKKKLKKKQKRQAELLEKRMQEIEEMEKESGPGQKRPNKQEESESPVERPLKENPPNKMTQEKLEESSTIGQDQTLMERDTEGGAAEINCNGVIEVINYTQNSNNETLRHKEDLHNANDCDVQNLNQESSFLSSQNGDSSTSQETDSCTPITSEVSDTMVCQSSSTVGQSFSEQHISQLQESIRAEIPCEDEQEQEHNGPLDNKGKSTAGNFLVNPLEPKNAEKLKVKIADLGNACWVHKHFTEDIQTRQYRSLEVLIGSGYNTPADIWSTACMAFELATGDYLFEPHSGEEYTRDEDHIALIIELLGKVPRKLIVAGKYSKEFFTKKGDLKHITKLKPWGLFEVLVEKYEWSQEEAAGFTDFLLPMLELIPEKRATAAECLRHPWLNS
Test [13] shares this target. Conditions: at 1 µM.
Test [14] addresses Phosphatidylinositol 4,5-bisphosphate 3-kinase catalytic subunit alpha isoform (Homo sapiens) (UniProt P42336). Conditions: at 0.1 µM.
For test [15] the target is unchanged. Conditions: at 1 µM.
The target of test [16] is T3, Phosphatidylinositol 4,5-bisphosphate 3-kinase catalytic subunit delta isoform (Homo sapiens) (UniProt O00329).
T3 sequence (whole entry): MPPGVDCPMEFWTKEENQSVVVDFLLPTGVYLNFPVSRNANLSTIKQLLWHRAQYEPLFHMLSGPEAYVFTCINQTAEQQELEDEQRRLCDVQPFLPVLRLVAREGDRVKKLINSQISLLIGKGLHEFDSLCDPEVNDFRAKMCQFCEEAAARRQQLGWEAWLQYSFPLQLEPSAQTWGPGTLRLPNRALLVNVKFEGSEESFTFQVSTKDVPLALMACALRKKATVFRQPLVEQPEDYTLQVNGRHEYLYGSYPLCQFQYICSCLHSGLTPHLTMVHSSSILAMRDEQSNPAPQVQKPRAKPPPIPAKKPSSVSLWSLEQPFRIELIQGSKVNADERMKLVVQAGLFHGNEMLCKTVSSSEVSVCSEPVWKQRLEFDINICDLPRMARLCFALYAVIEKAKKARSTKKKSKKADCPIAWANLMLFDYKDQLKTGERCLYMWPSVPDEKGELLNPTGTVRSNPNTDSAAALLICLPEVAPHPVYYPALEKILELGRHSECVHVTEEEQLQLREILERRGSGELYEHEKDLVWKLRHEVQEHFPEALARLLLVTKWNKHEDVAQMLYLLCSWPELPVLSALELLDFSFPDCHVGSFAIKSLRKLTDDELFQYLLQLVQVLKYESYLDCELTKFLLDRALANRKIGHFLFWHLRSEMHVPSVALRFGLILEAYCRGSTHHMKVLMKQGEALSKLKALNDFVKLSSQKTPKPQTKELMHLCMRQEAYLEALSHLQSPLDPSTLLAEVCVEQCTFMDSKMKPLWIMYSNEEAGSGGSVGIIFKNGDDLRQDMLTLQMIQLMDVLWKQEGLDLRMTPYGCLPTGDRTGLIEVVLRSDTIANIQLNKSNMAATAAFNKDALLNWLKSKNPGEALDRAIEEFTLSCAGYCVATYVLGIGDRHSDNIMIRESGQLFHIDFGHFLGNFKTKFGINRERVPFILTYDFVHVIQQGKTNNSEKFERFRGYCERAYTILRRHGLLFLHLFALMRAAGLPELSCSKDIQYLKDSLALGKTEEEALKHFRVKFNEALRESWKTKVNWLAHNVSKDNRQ
The note with it: at 0.1 µM.

For test [17], the target named is T3, Phosphatidylinositol 4,5-bisphosphate 3-kinase catalytic subunit delta isoform (Homo sapiens). Conditions: at 1 µM.
Test [18] deals with Phosphatidylinositol 4-kinase beta (Homo sapiens) (UniProt Q9UBF8). Conditions: at 0.1 µM.
Chain of Phosphatidylinositol 4-kinase beta (Homo sapiens) (Q9UBF8 2-816 limits assumed): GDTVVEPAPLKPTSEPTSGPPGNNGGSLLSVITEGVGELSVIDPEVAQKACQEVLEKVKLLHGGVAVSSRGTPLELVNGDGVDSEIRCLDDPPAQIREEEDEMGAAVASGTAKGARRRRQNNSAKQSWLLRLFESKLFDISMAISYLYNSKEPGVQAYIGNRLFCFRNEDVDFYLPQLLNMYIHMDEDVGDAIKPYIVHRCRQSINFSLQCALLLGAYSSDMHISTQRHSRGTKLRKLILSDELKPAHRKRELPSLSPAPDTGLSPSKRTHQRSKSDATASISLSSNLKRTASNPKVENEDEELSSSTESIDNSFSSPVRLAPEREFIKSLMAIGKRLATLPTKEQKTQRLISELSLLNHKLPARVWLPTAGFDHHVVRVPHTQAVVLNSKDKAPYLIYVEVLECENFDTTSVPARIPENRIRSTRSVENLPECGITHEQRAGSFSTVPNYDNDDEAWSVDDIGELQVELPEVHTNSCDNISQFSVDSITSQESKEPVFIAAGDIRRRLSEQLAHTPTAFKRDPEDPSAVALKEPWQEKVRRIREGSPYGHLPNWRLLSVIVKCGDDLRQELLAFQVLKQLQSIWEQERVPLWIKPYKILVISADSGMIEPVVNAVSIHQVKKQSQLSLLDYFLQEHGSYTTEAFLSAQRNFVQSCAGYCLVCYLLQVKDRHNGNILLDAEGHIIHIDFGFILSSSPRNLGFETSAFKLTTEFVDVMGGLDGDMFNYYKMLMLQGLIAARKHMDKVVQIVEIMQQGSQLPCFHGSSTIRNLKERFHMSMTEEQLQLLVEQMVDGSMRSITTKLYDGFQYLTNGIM
Test [19] has the same target. The note with it: at 1 µM.
In test [20] the target is Sphingosine kinase 1 (Homo sapiens) (UniProt Q9NYA1). The note with it: at 0.1 µM.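 Note: mean percent inhibition of SPHK1 activity, measured within the GSK PKIS screening panel.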
Chain of Sphingosine kinase 1 (Homo sapiens) (Q9NYA1 whole entry): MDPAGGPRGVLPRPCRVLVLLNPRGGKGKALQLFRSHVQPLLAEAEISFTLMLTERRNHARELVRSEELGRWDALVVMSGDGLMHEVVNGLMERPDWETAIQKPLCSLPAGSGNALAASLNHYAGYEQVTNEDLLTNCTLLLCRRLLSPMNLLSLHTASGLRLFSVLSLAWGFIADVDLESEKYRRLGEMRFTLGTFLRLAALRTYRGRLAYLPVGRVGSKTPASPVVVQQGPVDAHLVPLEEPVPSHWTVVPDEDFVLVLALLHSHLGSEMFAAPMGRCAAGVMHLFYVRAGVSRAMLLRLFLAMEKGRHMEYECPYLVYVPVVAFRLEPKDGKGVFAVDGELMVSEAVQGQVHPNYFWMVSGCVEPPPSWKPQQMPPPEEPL

Here are results for six compounds from ChEMBL document CHEMBL1961873, “Compounds: GSK PKIS; Assays: Nanosyn kinase panel” (2012).

Chain of SRSF protein kinase 3 (Homo sapiens) (Q9UPE1 whole entry): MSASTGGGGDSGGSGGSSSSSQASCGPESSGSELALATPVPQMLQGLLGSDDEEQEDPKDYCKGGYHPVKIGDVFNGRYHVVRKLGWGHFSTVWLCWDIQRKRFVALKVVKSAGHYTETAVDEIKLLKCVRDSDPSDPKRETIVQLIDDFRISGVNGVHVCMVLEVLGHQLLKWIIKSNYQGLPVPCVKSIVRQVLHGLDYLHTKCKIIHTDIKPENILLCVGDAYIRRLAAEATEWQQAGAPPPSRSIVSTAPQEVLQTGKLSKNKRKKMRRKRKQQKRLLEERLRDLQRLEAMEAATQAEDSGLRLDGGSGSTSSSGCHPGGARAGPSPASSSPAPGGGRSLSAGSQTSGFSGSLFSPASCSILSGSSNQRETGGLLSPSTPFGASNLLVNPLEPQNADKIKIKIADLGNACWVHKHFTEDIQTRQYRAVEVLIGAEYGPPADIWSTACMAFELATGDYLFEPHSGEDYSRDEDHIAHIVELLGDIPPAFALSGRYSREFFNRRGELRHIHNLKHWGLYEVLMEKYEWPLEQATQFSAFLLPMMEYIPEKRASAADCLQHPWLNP
Chain of Mitogen-activated protein kinase 14 (Homo sapiens) (Q16539 whole entry): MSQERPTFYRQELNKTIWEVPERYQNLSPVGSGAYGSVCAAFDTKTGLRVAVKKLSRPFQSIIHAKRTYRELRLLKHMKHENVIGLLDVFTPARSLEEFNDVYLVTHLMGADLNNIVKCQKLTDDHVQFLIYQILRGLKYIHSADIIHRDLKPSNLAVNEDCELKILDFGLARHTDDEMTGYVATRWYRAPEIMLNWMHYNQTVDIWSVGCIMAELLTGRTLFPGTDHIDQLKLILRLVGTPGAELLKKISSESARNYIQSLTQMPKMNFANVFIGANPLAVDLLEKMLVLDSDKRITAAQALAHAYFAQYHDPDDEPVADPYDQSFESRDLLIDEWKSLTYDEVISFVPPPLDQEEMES
Chain of Mitogen-activated protein kinase 3 (Homo sapiens) (P27361 whole entry): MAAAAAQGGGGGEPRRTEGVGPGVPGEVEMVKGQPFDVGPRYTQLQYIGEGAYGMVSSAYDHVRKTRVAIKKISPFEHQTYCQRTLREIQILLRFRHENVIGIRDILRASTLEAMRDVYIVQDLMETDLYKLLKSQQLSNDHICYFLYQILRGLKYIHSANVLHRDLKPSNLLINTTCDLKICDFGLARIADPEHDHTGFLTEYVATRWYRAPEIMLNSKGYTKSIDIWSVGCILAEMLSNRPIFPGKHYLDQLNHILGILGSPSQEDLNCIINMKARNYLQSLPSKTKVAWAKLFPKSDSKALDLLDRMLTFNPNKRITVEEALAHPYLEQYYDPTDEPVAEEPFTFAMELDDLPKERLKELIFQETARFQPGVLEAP
Chain of Phosphatidylinositol 4,5-bisphosphate 3-kinase catalytic subunit alpha isoform (Homo sapiens) (P42336 whole entry, canonical isoform): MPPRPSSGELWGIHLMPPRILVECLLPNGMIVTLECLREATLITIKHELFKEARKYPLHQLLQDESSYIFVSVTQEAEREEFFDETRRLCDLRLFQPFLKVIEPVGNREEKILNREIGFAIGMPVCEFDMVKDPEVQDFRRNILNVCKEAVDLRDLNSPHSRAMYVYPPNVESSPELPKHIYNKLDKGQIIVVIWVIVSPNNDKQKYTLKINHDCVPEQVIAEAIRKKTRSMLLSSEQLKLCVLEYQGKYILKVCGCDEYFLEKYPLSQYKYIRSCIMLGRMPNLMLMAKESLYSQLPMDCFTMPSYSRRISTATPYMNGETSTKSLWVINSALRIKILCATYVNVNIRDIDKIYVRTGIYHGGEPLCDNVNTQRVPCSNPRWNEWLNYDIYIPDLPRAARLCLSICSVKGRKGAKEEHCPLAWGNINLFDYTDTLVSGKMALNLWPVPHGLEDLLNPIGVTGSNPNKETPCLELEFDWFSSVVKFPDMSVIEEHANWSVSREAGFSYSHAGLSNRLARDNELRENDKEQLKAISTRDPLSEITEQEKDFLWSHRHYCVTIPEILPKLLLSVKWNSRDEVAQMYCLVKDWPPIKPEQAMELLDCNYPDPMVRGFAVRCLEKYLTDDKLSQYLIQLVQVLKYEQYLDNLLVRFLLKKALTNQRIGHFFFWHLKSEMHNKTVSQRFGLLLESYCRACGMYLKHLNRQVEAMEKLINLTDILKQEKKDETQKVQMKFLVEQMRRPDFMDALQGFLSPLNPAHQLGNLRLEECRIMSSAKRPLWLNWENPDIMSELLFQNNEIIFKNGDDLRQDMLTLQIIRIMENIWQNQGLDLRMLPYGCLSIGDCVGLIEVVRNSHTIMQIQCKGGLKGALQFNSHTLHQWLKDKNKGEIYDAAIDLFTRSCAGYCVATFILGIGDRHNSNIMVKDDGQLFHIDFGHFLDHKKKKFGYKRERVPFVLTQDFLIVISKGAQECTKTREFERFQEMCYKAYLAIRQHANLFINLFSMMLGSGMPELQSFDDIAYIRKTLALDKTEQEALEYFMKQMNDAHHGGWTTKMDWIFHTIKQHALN

Usually inhibition stands for the relative decrease from the control value, in per cent. `COc1cc2ncnc(Nc3ccc(C)c(O)c3)c2cc1OC`: the inhibition in [1] is 7.04%; in test [2], -1.99%; in test [3] it was 0.42%; in [4], 5.71%; in test [5], 22.1%; in test [6], 6.38%. For the same compound, the inhibition is 17.4% in test [7]; -2.57% in test [8]; 6.31% in test [9]; 2.43% in test [10]; 4.08% in test [11]; -1.2% in test [12]. For the same compound, the inhibition was -0.28% in test [13]; 4.07% in [14]; 7.27% in test [15]; 1.27% in test [16]; 4.88% in test [17]; -1.03% in test [18]. The figures for the inhibition in [19] and in test [20] were -0.17% and 4.48%, respectively.

As for `CN(c1ccc(NC(=O)Nc2ccc(OC(F)(F)F)cc2)cc1)c1ccnc(Nc2cccc(S(N)(=O)=O)c2)n1`, the inhibition in [1] was 3.33%; in [2], -1.09%; in test [3], 16.6%; in test [4], 4.8%; in test [5], 13.6%; in test [6] it was 4.81%. In addition, the inhibition in test [7] was 16.7%; in test [8] it was 2.86%; in [9], 6.6%; in test [10], 2.28%; in [11], 11.2%; in test [12] it was -0.74%. Besides, the inhibition was 1.1% in [13]; 2.98% in test [14]; 5.04% in [15]; 1.08% in test [16]; 3.29% in test [17]; -1.47% in test [18]. In addition, the inhibition in test [19] was 3.37%; in [20] it was -0.13%.

For the compound `Cc1ccc2c(-c3ccnc(Nc4ccc5c(c4)OCCO5)n3)c(-c3ccc(C(F)(F)F)cc3)nn2n1`, the inhibition in test [1] was 3.87%; in test [2], -2.01%; in [3] it was -1.1%; in test [4] it was 3.33%; in test [5], 23.2%; in test [6], 1.91%. The inhibition is 5.75% in test [7]; 0.71% in test [8]; -1.27% in test [9]; 0.73% in [10]; 0.43% in [11]; -1.35% in test [12]. For the same compound, the inhibition is -3.21% in test [13]; -1.09% in test [14]; -0.65% in [15]; 0.68% in test [16]; 0.76% in test [17]; 6.55% in test [18]. Further, the inhibition in test [19] is -2.49%; in [20], 0%.

Consider `O=C1Nc2ccc(-c3cccnc3)cc2C1=Cc1cc(Br)c(O)c(Br)c1`, for which the inhibition in test [1] is 1.77%; in test [2] it was 1.44%; in test [3], 1.95%; in test [4] it was 5.87%; in [5] it was 7.67%; in test [6], 1.48%. Also, the inhibition in test [7] is 1.36%; in test [8] it was 1.39%; in [9], 3.3%; in test [10], 2.25%; in [11] it was 2.31%; in [12], -1.92%. Moreover, the inhibition in [13] is -2.45%; in test [14], 11.3%; in test [15], 55.5%; in test [16], -8.03%; in test [17] it was -3.91%; in test [18], 35.2%. Further, the inhibition is 77.7% in test [19] and 5.72% in test [20].

In the case of `c1ccc(Nc2ncc(-c3ccccc3)o2)cc1`, the inhibition in [1] is 4.13%; in test [2], -1.27%; in test [3] it was -0.17%; in [4] it was 9.09%; in [5] it was 11.8%; in test [6] it was 5.86%. Further, the inhibition in test [7] is 5.93%; in [8], 4.95%; in test [9], 4.65%; in [10], 2.89%; in test [11], 5.26%; in test [12] it was -2.25%. Further, the inhibition in [13] was -2.19%; in test [14] it was 5.87%; in test [15], 6.84%; in [16], 1.87%; in [17], 4.99%; in [18], 5.07%. In addition, the inhibition in [19] is -3.06%; in [20], 2.26%.

Take `Cc1ccc(O)cc1Nc1ccnc2ccc(S(C)(=O)=O)cc12`: the inhibition in [1] is 2.62%; in test [2], -1.95%; in test [3], -1.35%; in test [4] it was 14%; in [5], 58.8%; in test [6] it was 9%. Besides, the inhibition in test [7] is 34.2%; in test [8], 2.61%; in test [9], 6.26%; in test [10], 0.62%; in test [11], 3.79%; in [12], -0.84%. For the same compound, the inhibition in test [13] was 2.51%; in test [14] it was 9.67%; in test [15], 39.6%; in test [16], 10.9%; in test [17], 50.7%; in test [18] it was -3.87%. Also, the inhibition in test [19] amounted to 1.39%; in test [20], 1.12%.
